As usually defined, the AC50 is the concentration giving half of the maximal activity seen.

Data on eight compounds can be found in PubChem BioAssay (EPA / NIEHS).

Values joined by “and” are separate entries in the source; they are usually repeats but may differ in a detail not shown here. Equal values may be shown once. Active and inactive are the calls of the source. Rule for the calls: active = hit-call score of the fitted dose curve at least 0.9, where 1 is the maximum; inactive = score below 0.9.

Read-out in this experiment: CD40, CD40 (gene 958)
Put plainly: BSK_LPS_CD40: BioMAP Diversity Plus: LPS Assay for CD40 Biomarker Activity (AID 2283076). Conditions: primary human HUVEC with PBMC; actives raise or lower the signal. The method in brief:
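Using a multiplexed primary human co-culture (umbilical vein endothelium plus PBMC), CD40 was read by ELISA 24 h after dosing, with cytotoxicity tracked by sulforhodamine B staining of parallel cultures and activity fitted bidirectionally versus DMSO.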
With `O=C(O)C(F)(F)C(F)(F)C(F)(F)OC(F)(F)F`, the outcome was inactive.
For the compound `OCC(F)(F)C(F)(F)C(F)(F)C(F)(F)C(F)(F)C(F)(F)CO`, the outcome was inactive.
Regarding `OCCCC(F)(F)C(F)(F)C(F)(F)C(F)(F)C(F)(F)C(F)(F)C(F)(F)C(F)(F)F`, the AC50 was 34.7 µM (active) and 32.9 µM (active).
On to `O=C(O)CCC(F)(F)C(F)(F)C(F)(F)F`, for which the outcome was inactive.
On to `NC(=O)C(F)(F)C(F)(F)C(F)(F)F`, for which the result was inactive.
As to `NCC(F)(F)C(F)(F)C(F)(F)C(F)(F)C(F)(F)C(F)(F)F`, the outcome was inactive.
In the case of `CCN=C1C=CC(=C(c2ccc(N(CC)CC)cc2)c2ccc(N(CC)CC)cc2)c2ccccc21`, the AC50 is 244 nM (active) and 1.3 µM (active).
Consider `OCC(F)(F)C(F)(F)C(F)(F)CO`, for which the result was inactive.
